Source: PubChem BioAssay (NCI)
Compounds without any hit were thinned out: in the full panel of roughly 83,000, 20% have a hit.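 Activity criterion: percent growth below 10, measured after cells in 96-well plates were exposed to a single compound concentration for 48 hours.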 Unmarked numbers belong to inactive results. Active and inactive are the calls of the source.

System: PC-3 prostate
Assay: NCI-60 one-dose screen, 48 h (100 = growth as untreated, 0 = no growth, -100 = all killed)
Conditions: 10 µM unless noted
Procedure: Growth inhibition of the PC-3 human tumor cell line is measured as a screen for anti-cancer activity. Cells are grown in 96 well plates and exposed to the test compound for 48 hours. Compounds are tested at a single concentration, which is 10^-5 M for most compounds. The reported endpoint is percent growth (GI% or GIPRCNT), where numbers from 0 - 100% represent growth inhibition, and numbers from -100% - 0 represent cell death. For example, a value of 40 represents 60% growth inhibition. A value of 0 means no net growth occurred over the course of the experiment. A value of -40 indicates 40% of cells at the beginning of the experiment died by the end of the experiment. A value of -100 means all cells are dead at the end of the experiment.
NCI-60 Human Tumor Cell Lines Screen was performed using the standard one-dose NCI protocol, which is described in more detail at https://dtp.cancer.gov/discovery_development/nci-60/default.htm.
Compounds with GIPRCNT values below 10 were considered active. Activity score was based on GIPRCNT using the following formula: […]
Score is 0 for GIPRCNT values of 100 or above, 50 for GIPRCNT values of 0, and 100 for GIPRCNT values of -100.

Row | SMILES | growth
1 | CCCCCCCCCCCCCCCC[N+]1(CC)CCCC1 | -77.6% (active)
2 | Oc1c(Cl)cc(Cl)cc1CNc1nccnn1 | 94.8%
3 | CCN1CCN(Cc2ccc(NC(=O)Nc3nc4ccc(Oc5ccnc(C(=O)NC)c5)cc4s3)cc2C(F)(F)F)CC1 | -63.3% (active)
4 | COc1cc(C2CC(=O)Nc3c2cnn3Cc2ccco2)cc2c1OCCO2 (stereo not given) | 97.6%
5 | Oc1ccccc1N=Cc1c(O)ccc2ccccc12 | 61.3%
6 | COc1ccc(-c2cc(-c3cccnc3)nc3sc4c(=O)n(-c5ccc(C)cc5)cnc4c23)cc1OC | 91.2%
7 | CCCCCN(CCCCC)CCC[C@@H](C)[C@H]1CC[C@H]2[C@@H]3[C@H](OCCCN)C[C@@H]4C[C@H](OCCCN)CC[C@]4(C)[C@H]3C[C@H](OCCCN)[C@]12C | 80.5%
8 | C=C1CC2(OC1=O)C(=O)Nc1ccccc12 (stereo not given) | 73.6%
9 | CN(C)CCOc1ccc(-c2nc3ccc(-c4nc5ccc(N6CCN(C)CC6)cc5[nH]4)cc3[nH]2)cc1 | 76.2%
10 | Cc1nc2sc(C(=O)Nc3cccc4c3OCCO4)c(N)c2cc1C(C)O (stereo not given) | 32.6%
11 | CC(C)Oc1nc2c(c(=O)n(C)c(=O)n2C)n1C | 90.7%
12 | O=C1C=CC(Nc2ccccc2[N+](=O)[O-])C1Nc1ccccc1[N+](=O)[O-] (stereo not given) | 51.6%
13 | CS(CCCCN=C=S)=NC(=O)c1c(F)c(F)c(F)c(F)c1F (stereo not given) | 95.8%
14 | CCCCCCCCCCNC(=O)CCl | 66.1%
15 | O=c1c(/C=C/c2ccco2)nnc(SCCN2CCOCC2)n1/N=C/c1ccc([N+](=O)[O-])cc1 | 96.5%
16 | COc1ccc(S(=O)(=O)NCCCNc2nccc(-c3c(-c4cccc(N)c4)nc4sccn34)n2)cc1 | 81.4%
17 | Clc1cccc(Nc2nc(Nc3cnc4ccccc4c3)c3[nH]cnc3n2)c1 | 49.2%
18 | CCCNc1nc(SC)nc(-c2cccc(N)c2)c1C#N | 93.6%
19 | C#Cc1nc(Nc2cc(C)[nH]n2)c2ccccc2n1 | -42.1% (active)
20 | C=C1CCC2C3(C)COC(c4ccc(OC)cc4Br)OC3CCC2(C)C1/C=C/C1=CCOC1=O (stereo not given) | 47.7%

Row | SMILES | growth
21 | CS(=O)(=O)c1c(Nc2ccccc2)n[nH]c1N | 82.5%
22 | CCN(CC)C12CCCCC1(C)C(C#N)(C#N)C(C#N)=C(N)O2 (stereo not given) | 115%
23 | CCCCCCCCCCCCN1CCCC(C)C1 (stereo not given) | 67.4%
24 | O=C(CN1CCN(c2cc3c(cc2F)c(=O)c(C(=O)N/N=C/c2ccccc2)cn3C2CC2)CC1)N/N=C\c1ccccc1 | 50%
25 | COc1c2ccccc2c(OC)c2[nH]c(=O)ccc12 | 67%
26 | Cl/C(=N\Nc1ccccc1)c1ccccc1 | 78%
27 | CC/C=C\C[C@H](O)C/C=C1/C(=O)C=C[C@@H]1C/C=C\CCCC(=O)NC(C)C | 16.4%
28 | CC(C)(C)n1cc(-c2ccnc(NCCNS(=O)(=O)c3ccccc3)c2)c(-c2cccc(O)c2)n1 | 41.5%
29 | c1ccc2c(Nc3cccc4ccccc34)cccc2c1 | 65.2%
30 | Cc1ccc(SCN2CCN(c3cccc(Cl)c3)CC2)cc1 | 101%
31 | O=[N+]([O-])c1cccc(C2CC(c3ccccc3)=Nc3ccccc3S2)c1 (stereo not given) | 77.4%
32 | NCc1cn2cc(Cl)sc2n1 | 92.3%
33 | Cn1c2ccccc2c2c3[nH]c(=O)[nH]c(=O)c3c3c4ccccc4n(C)c3c21 | 41.1%
34 | Nc1ccc(N2CCOCC2)cc1 | 101%
35 | C[C@]12C[C@@H](c3ccoc3)OC(=O)[C@@H]1CC[C@]1(C)[C@@H]2CC[C@@H](O)[C@]1(C)O | 60.5%
36 | NC1=CC(=O)C(=O)c2ccccc21 | 91.1%
37 | CC(=O)C1=C(O)C=C2Oc3c(C(=O)/C=C/c4cc(C(F)(F)F)cc(C(F)(F)F)c4)c(O)c(C)c(O)c3[C@]2(C)C1=O | -8.91% (active)
38 | COc1ccc(/C=c2/c(=O)[nH]c3nc4sc(C)c(C)c4c(=O)n23)cc1 | 91%
39 | CCn1cc2c(cc1=O)-c1nc3ccccc3c3ccnc(c13)C2=O | 63.5%
40 | NS(=O)(=O)c1ccc(-n2ncc3c(=O)[nH]c(CN4CCN(c5cc6c(cc5F)c(=O)c(C(=O)O)cn6C5CC5)CC4)nc32)cc1 | 82.5%
